HIF-2a inh: HIF-2a inhibition | 786-0 RCC cells HIF-2a reporter, luciferase luminescence, overnight | inhibition, % at 18.8 µM | 360,000 tested, 0.72% active | AID 624352;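 active = inhibition of the luminescence signal of 40% or more relative to plate controls, in a single-dose primary screen at 18.75 µM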
TWEAK-Fn14 inh: inhibitors of TWEAK-Fn14 interaction signaling | TWEAK-stimulated Fn14 reporter cells, luciferase luminescence, 8 h | inhibition, % at 10 µM | 360,000 tested, 2% active; in the data active = inhibition above about 50%
KKLEB cytotox: counter-screen for CF NF-kB inhibitors: cytotoxicity; KKLEB CF airway cells viability, ATPlite luminescence, overnight; active compounds read low; cells stimulated with P. aeruginosa culture filtrate; activity change (cytotoxicity), % at 5 µM; 360,000 tested, 0.36% active;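 active = corrected activity change at or below -50% at 5 µM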
TROY signal inh: TROY signaling inhibition. Q293 LMP1-TROYcd NF-kB luciferase reporter, 4 h. inhibition, % at 10 µM. 360,000 tested, 0.98% active;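 active = compounds whose plate-normalised and pattern-corrected inhibition of the luciferase reporter signal at the single screening dose is 50% or more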
CF NFkB block: inhibitors of cystic fibrosis induced NF-kB; KKLEB NF-kB-GFP reporter, PAF-induced, GFP fluorescence overnight; inhibition, % at 5 µM; 360,000 tested, 0.86% active; AID 588850;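 active = at least 50% inhibition at 5 µM, scaled per plate between neutral and stimulator controls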;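 note: PAF is a Pseudomonas aeruginosa culture filtrate used as stimulus; plate controls were PAF-stimulated DMSO wells for no effect and unstimulated DMSO wells for full effect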
Peg3 prom inh: Peg3 promoter activity inhibition; HeLa PEG-Prom luciferase reporter, luminescence, overnight; inhibition, % at 20 µM; 360,000 tested, 1.7% active; AID 588405;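 active = inhibition of at least 50% at 20 µM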
CF NFkB conf: confirmation of cystic fibrosis induced NF-kB inhibitors; shares compounds with CF NFkB block; KKLEB CF airway cells, PAF-induced NF-kB-GFP fluorescence, overnight; 1,300 tested, 64% active; inhibition, % at 5 µM; AID 602472; in the data active = inhibition above about 40%;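 note: stimulus PAF is a Pseudomonas aeruginosa filtrate and not platelet activating factor; plate controls were DMSO wells with stimulus for no effect and unstimulated DMSO wells for full effect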
Active calls of the source: *; / = no result shown. Hits are enriched below; roughly 4% of the tested compounds scored in any of these assays.

SMILES | HIF-2a inh | TWEAK-Fn14 inh | KKLEB cytotox | TROY signal inh | CF NFkB block | Peg3 prom inh | CF NFkB conf
Cc1ccc(N=Cc2cc3c(cc2O)OC(N)=C(C#N)C3c2ccccc2)cc1 (stereo not given) | 35.0 | 3.3 | 17.6 | -29.1 | 54.2* | -8.0 | 74.3*
O=C(Cc1ccccn1)c1ccccc1 | -38.9 | 7.0 | 5.3 | 3.3 | 0.2 | -37.8 | /
CCOC(=O)[C@]12CCCC=C1N(Cc1ccc(Cl)cc1Cl)C(=O)[C@H](CC(=O)N1CCSCC1)C2 | 7.0 | -0.4 | / | -6.8 | / | / | /
O=C(CC12CC3CC(CC(C3)C1)C2)Nc1nncs1 | 18.9 | -22.9 | -5.0 | 11.7 | 50.4* | 36.3 | 60.8*
CC(C)=CCc1c(O)cc(O)c2c1OC(c1ccc(O)cc1)CC2=O (stereo not given) | 13.8 | 34.6 | -12.4 | 30.6 | 52.6* | 24.7 | 71.8*
N#CC1(NC(=O)CN2C(=O)NC(c3ccccc3)(c3ccccc3)C2=O)CCCC1 | 8.7 | 10.2 | 3.3 | -6.5 | 14.2 | 9.1 | /
COc1ccc(COc2cc(-c3cccc(OC)c3)nc3ccc(NC(=O)c4cccnc4)cc23)cc1 | 16.6 | -5.6 | -17.0 | 3.0 | 80.4* | 54.0* | 91.6*
COc1ccc(-n2nc(C(=O)NCC(=O)NCCCN3CCOCC3)c3ccccc3c2=O)cc1 | 14.7 | -5.1 | 12.2 | 11.6 | 60.6* | 15.4 | 14.8
CC1=CC(=O)Nc2ncccc2O1 | 13.4 | -24.5 | 11.8 | -10.8 | -12.0 | -20.5 | /
COc1ccc(NC(=O)c2nc(S(=O)(=O)Cc3cccc(C)c3)ncc2Cl)c(OC)c1 | -0.7 | 43.7 | -38.5 | 54.4* | 93.0* | 108.0* | 52.4*
CCC(C)c1ccccc1NC(=O)C(C)OC(=O)CN1C(=O)NC(C)(C)C1=O (stereo not given) | 8.3 | 0.7 | -4.2 | -13.2 | -9.4 | 2.3 | /
C=C(c1ccc2nc(NC(=O)OC)[nH]c2c1)c1cccs1 | -197.7 | 34.3 | -13.8 | -14.5 | 61.8* | -176.8 | 95.7*
COc1ccc(C2=Nc3ccccc3N(C(=O)c3ccncc3)C2C(=O)NC(C)C)cc1 (stereo not given) | -56.7 | / | / | / | / | / | /
CN(C)CCCN(C(=O)CCSc1ccccc1)c1nc2cc3c(cc2s1)OCO3 | -5.1 | 31.4 | -15.3 | -44.9 | 55.9* | 91.1* | 49.4*
CS(=O)(=O)c1ncc(Cl)c(C(=O)Nc2ccc(N3CCOCC3)cc2)n1 | 15.3 | -11.8 | -27.6 | 21.9 | 91.5* | 104.3* | 78.8*
C=C(C)COc1ccc(-c2[nH]ncc2-c2ccc(OC)cc2)c(O)c1 | 4.7 | 55.5* | 2.0 | 42.4 | 53.2* | 22.3 | 72.3*
CCc1nc2ccc(C(=O)Nc3cccc(OCC(=O)N(C)C)c3)cn2c1N(C)Cc1cc2ccccc2s1 | -18.5 | 35.4 | -10.2 | 45.0 | 52.6* | 72.8* | 13.6
Cc1nnc(NC(=O)c2nn(CC(C)C)c(=O)c3ccccc23)s1 | 10.6 | -25.4 | 1.6 | 9.8 | -6.8 | 18.7 | /
CC[C@@H]1CC=C[C@H]2[C@H]1C(=O)N(Cc1ccccc1)[C@H]2c1ccoc1 | 32.3 | 29.0 | -18.7 | 4.6 | 59.2* | 87.8* | 13.0
Cc1csc(NC(=O)CSc2nnc(-c3ccc(Cl)cc3)n2N)n1 | 0.3 | 2.1 | 9.7 | -12.0 | -2.6 | 2.1 | /
COC(=O)c1ccc(-c2ccc(OC)c([C@H]3[C@H]4C=CC[C@@H](C)[C@@H]4C(=O)N3Cc3ccccc3)c2)cc1 | 23.6 | -17.4 | -12.3 | 7.6 | 66.4* | 29.2 | 52.7*
CN(C)c1nc(N)nc(-c2cccnc2)n1 | -5.4 | 6.5 | 15.2 | -10.2 | -2.7 | 2.2 | /
Cc1ccc(S(=O)(=O)N2CCCC2CNC(=O)C(=O)Nc2ccc(F)cc2)cc1 (stereo not given) | -85.0 | 4.1 | -3.2 | 1.2 | 28.3 | -30.1 | /
CC1(C)Cc2ccccc2C(/C(=N/O)C(N)=O)=N1 | -1.3 | 0.1 | 2.6 | 9.8 | 15.8 | 9.9 | /
O=C(Cc1cccc(C(F)(F)F)c1)N1CCCC1 | 8.0 | 8.3 | 1.4 | -5.8 | 4.1 | 25.6 | /
SMILES | HIF-2a inh | TWEAK-Fn14 inh | KKLEB cytotox | TROY signal inh | CF NFkB block | Peg3 prom inh | CF NFkB conf
COc1cccc(Nc2cc(N3CCOCC3)c3nonc3c2[N+](=O)[O-])c1 | 26.1 | -18.9 | -20.2 | -25.1 | 7.6 | -1.4 | /
Fc1cccc(Cc2c(-c3ccco3)nc3ccc(Cl)cn23)c1 | -30.0 | 54.0* | 2.4 | -3.6 | 63.2* | -23.0 | -40.9
C[C@@H]1CC=C[C@H]2[C@H]1C(=O)N(Cc1ccccc1)[C@H]2c1cccc([N+](=O)[O-])c1 | 13.3 | -1.8 | -21.4 | 6.2 | 56.2* | 17.9 | 16.4
CN(C)CCN(C(=O)c1cc(Cl)sc1Cl)c1nc2ccc(F)cc2s1 | -80.6 | -35.2 | 8.3 | -28.4 | 6.1 | -71.3 | /
Cc1onc(-c2ccccc2Cl)c1C(=O)Oc1cc(N)n(S(=O)(=O)c2ccc(F)cc2)n1 | 22.6 | 28.4 | -20.7 | 49.3 | 62.5* | 21.5 | 28.2
Nc1nccc(-c2cc(-c3ccc(Cl)cc3Cl)no2)n1 | -230.9 | 78.4* | -21.8 | 25.7 | 51.4* | -111.5 | 27.0
C=C1C(=O)[C@]23C[C@H]1CC[C@H]2[C@]1(C)[C@@H](OC(C)=O)CC[C@@](C)(C(=O)O)[C@H]1C[C@@H]3O | 29.6 | 79.0* | -18.7 | 27.0 | 92.5* | 92.7* | 92.6*
O=C(CSc1ncnc2sccc12)Nc1ccccc1 | -59.7 | -33.5 | -1.7 | -10.8 | -20.2 | -23.6 | /
COc1ccc(-c2csc(N(CCc3ccccc3)C(=O)COc3ccccc3)n2)cc1 | 27.5 | -4.1 | -3.7 | -11.9 | -6.9 | 3.9 | /
O=C(NCC(c1ccc(F)cc1)N1CCOCC1)c1ccc([N+](=O)[O-])o1 (stereo not given) | 8.9 | -9.0 | -0.9 | 8.5 | 64.2* | 17.7 | 25.6
CC(C)NC(=O)CC(c1ccccc1)c1cc(Br)ccc1O (stereo not given) | 7.5 | 11.5 | 8.5 | -4.2 | -5.5 | 17.1 | /
Cc1oc2cc3oc(=O)c(CCC(=O)N4C[C@H]5C[C@@H](C4)c4cccc(=O)n4C5)c(C)c3cc2c1C | -11.9 | -9.8 | 3.1 | -11.5 | 5.4 | 2.9 | /
Nc1nc(N)nc(-c2cc([N+](=O)[O-])ccc2O)n1 | -27.7 | 40.8 | -21.1 | 2.2 | 61.4* | 59.9* | 72.5*
CCN(CC)CCN(C(=O)CCS(=O)(=O)c1ccccc1)c1nc2c(C)cc(C)cc2s1 | 22.9 | 6.6 | -29.4 | -21.2 | 73.4* | 57.5* | 69.8*
CCN(CC(=O)Nc1ccc(OC)cc1)C(=O)c1cc(-c2cccs2)nn1-c1ccccc1 | 10.1 | 21.9 | -11.1 | 13.2 | 54.5* | 49.9 | 51.2*
